# Data from the supplement of paper PMC13392028.
# Over roughly 4,100 sequences, “RBNS R-value (6-mer enrichment in protein-bound RNA vs input library)” has its median near 0.99; the highest 2% begin near 1.4. The full list was thinned out, with the highest values kept by preference.
# Tested on: PfIESI-1 RRM domain (Plasmodium falciparum ortholog aa 875-1232, GST fusion)
# Experiment: RBNS R-value (6-mer enrichment in protein-bound RNA vs input library) (ratio); higher = stronger binding preference; the methods of the paper give 50 / 100 / 500 nM protein instead
# Protocol: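 RNA Bind-n-Seq: recombinant GST-tagged IESI-1 RRM domain was incubated at room temperature with a random 40-nt in vitro transcribed RNA library at 250, 500 or 1000 nM protein. Bound RNA was pulled down on glutathione beads and sequenced. R-value is the enrichment of each 6-mer in the bound RNA relative to the input library. Each 6-mer sits inside the random 40-mer context, not as an isolated oligo. Values are replicate 1 only.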
Sequence,RBNS R-value (protein concentration: 250 nM),RBNS R-value (protein concentration: 500 nM),RBNS R-value (protein concentration: 1000 nM)
ACGCCU,1.07,0.995,1.03
AUGUGC,1.04,1.07,1
GAGUCA,0.969,0.989,0.99
UUGAUG,2.95,3.14,2.32
UGUGAG,0.948,1,1.06
CAUAAU,0.76,0.795,0.73
CUGAUU,2.52,2.66,1.97
GUGUCA,0.85,0.872,0.887
CAUGAA,0.967,1.05,1.01
CUCCUA,0.889,0.834,0.858
GAUUAC,1.36,1.48,1.29
UGGACA,0.973,0.993,0.99
UUGAUC,1.32,1.35,1.22
AUGCGG,1.02,1.01,1.01
UGCAAG,0.989,1.01,1.03
UUUUGU,0.909,0.927,0.922
AUGAUC,1.38,1.42,1.24
GAGAGA,1.26,1.29,1.28
GCUGAU,1.77,1.76,1.47
AACCCG,1.38,1.25,1.29
AGUCCC,1.01,0.956,1.01
AUUGAC,1.12,1.14,1.08
AGAUGC,1.18,1.17,1.14
AAUUCG,0.99,1.06,1.02

Sequence,RBNS R-value (protein concentration: 250 nM),RBNS R-value (protein concentration: 500 nM),RBNS R-value (protein concentration: 1000 nM)
UGAUAG,1.87,2.08,1.65
AGUAGA,1.01,1.08,1.05
GGCUAG,1.05,1.01,1.03
UACCGG,0.983,0.914,0.955
ACCUGA,1.51,1.48,1.37
CGAUGG,1.24,1.23,1.17
CCGCCA,1.08,0.99,1.06
CAUGAU,2.24,2.42,1.85
AACCCC,1.11,1.05,1.08
CAUGUC,0.881,0.88,0.921
GAUUUA,1.33,1.46,1.22
UUCUAC,0.96,0.873,0.911
GGGAUG,1.12,1.08,1.09
CACCCG,1.67,1.33,1.41
CCCCGA,1.37,1.23,1.31
UGUGAC,0.993,0.99,0.972
CUUGAC,1.28,1.19,1.22
AACCAA,0.985,1.04,1.01
GUCAAG,0.874,0.904,0.946
CCGAGA,1.59,1.4,1.41
CCACAA,0.988,0.991,1
CGUGAG,0.982,0.993,1.05
ACGGGA,1.1,1.06,1.1
AGGUAA,0.909,0.998,0.997

Sequence,RBNS R-value (protein concentration: 250 nM),RBNS R-value (protein concentration: 500 nM),RBNS R-value (protein concentration: 1000 nM)
CAGAAC,1.11,1.13,1.13
AGAAAU,1.09,1.29,1.16
GUGAAG,0.986,0.998,1.03
UCUUGA,1.3,1.32,1.25
CUGACA,1.13,1.11,1.11
UGGCAU,1.09,1.07,1.06
UAUGUA,0.792,0.805,0.771
UUAUCG,0.802,0.76,0.799
GCGAUU,1.23,1.24,1.15
GGAUAU,0.937,0.921,0.959
GCCCGA,1.52,1.34,1.36
AGGACA,1,1.03,1.04
UGAUAC,1.59,1.68,1.47
CGGGGU,1.06,1.04,1.07
GGUGAU,1.33,1.4,1.28
CAACUU,0.893,0.889,0.886
CCACGA,1.17,1.13,1.15
GCGCGA,1.1,1.12,1.11
GAUUUG,1.88,1.94,1.51
ACUGAC,1.04,1.03,1.04
GAUGAA,1.88,2,1.59
AAUGAA,0.954,1.1,1.03
GCAUCC,1.14,1.06,1.11
UGAUUG,2.38,2.42,1.85

Sequence,RBNS R-value (protein concentration: 250 nM),RBNS R-value (protein concentration: 500 nM),RBNS R-value (protein concentration: 1000 nM)
GCGGUA,0.985,0.954,1
GUAUUG,0.976,0.938,0.944
GUAAUU,0.943,0.984,0.95
GAUGAG,1.61,1.68,1.43
GGGAGU,1.1,1.05,1.09
AUGUGA,1.15,1.26,1.14
CCCUGA,1.44,1.41,1.35
CAUGUG,0.924,0.964,0.964
ACUUAC,0.815,0.767,0.76
UUUAAG,0.833,0.879,0.837
CAUUUG,1.03,1.08,1.04
UUGACU,1.07,1.06,1.05
UCUGAA,0.982,1.05,1.03
CCUUGC,1.16,1.03,1.09
GAUGGG,1.47,1.46,1.34
AAUCAA,0.817,0.94,0.899
AGUACG,0.91,0.935,0.91
UAUGAU,1.95,2.17,1.61
GACCUC,1.02,0.989,1.03
UGAUAU,1.5,1.69,1.38
CCUGAA,1.17,1.17,1.18
AAUGAU,2.28,2.5,1.88
CUCAAC,0.907,0.891,0.925
GAGCGU,0.994,0.96,0.986

Sequence,RBNS R-value (protein concentration: 250 nM),RBNS R-value (protein concentration: 500 nM),RBNS R-value (protein concentration: 1000 nM)
CUUAAG,0.818,0.849,0.846
CUUUGU,0.825,0.805,0.863
GAAUGC,1.08,1.07,1.08
AGUCAA,0.859,0.93,0.933
GACACU,1.2,1.19,1.14
GGGAAC,1.14,1.14,1.17
CUUUGA,1.35,1.41,1.26
ACUAGG,0.943,0.956,0.957
CAUUAG,0.827,0.851,0.841
UGACAA,1.07,1.14,1.08
CUCCAC,1.02,0.964,0.993
GAGAAG,1.33,1.36,1.29
AAAUGC,0.994,1.07,1.05
CUAUCU,0.826,0.759,0.772
AAUUCC,1.16,1.15,1.16
AGAUAU,0.955,1.04,0.969
CUGCGG,1.03,0.975,1.05
ACCUGC,1.09,1.03,1.07
GCACCU,1.21,1.11,1.13
UACCUA,0.87,0.814,0.831
CGUGAU,1.56,1.62,1.39
AAAUAA,0.785,0.993,0.847
GCAUGG,0.998,0.987,1.04
GUGAUC,1.06,1.1,1.06

Sequence,RBNS R-value (protein concentration: 250 nM),RBNS R-value (protein concentration: 500 nM),RBNS R-value (protein concentration: 1000 nM)
GUGAUU,1.83,2.01,1.61
AAUUUC,1.06,1.11,1.05
CGUGAC,1,0.946,1
UAUGAA,0.854,0.932,0.895
AGGAUG,1.1,1.1,1.12
GAUAGU,1.01,1.06,1
UUGAUU,2.69,2.96,2.18
GCAGGU,1.01,0.998,1.07
AAUUGU,0.865,0.926,0.948
UACCGC,0.938,0.867,0.916
ACUUGU,0.921,0.923,0.962
ACACCU,1.23,1.16,1.12
CUACAU,0.824,0.777,0.777
CAAUGG,1.03,1.03,1.06
ACUGCC,1,0.929,0.986
CUUUUU,0.934,0.932,0.919
UGGCUU,1.01,0.984,0.967
GACCCA,1.15,1.12,1.14
UCCGAA,1.1,1.1,1.13
CACCUC,1.07,1,1.05
UUAUAA,0.747,0.809,0.749
UCGAGA,1.26,1.23,1.22
AAUGUA,0.778,0.871,0.819
CGAGGC,1.15,1.08,1.17

Sequence,RBNS R-value (protein concentration: 250 nM),RBNS R-value (protein concentration: 500 nM),RBNS R-value (protein concentration: 1000 nM)
AGAUUA,0.942,1.04,0.964
CUGAUA,1.57,1.71,1.43
CCGGGU,1.19,1.08,1.17
CCUCGA,1.12,1.08,1.11
UAAAUA,0.769,0.893,0.797
GAUUGG,1.37,1.37,1.25
CAUUUU,0.932,0.925,0.962
GAUGCC,1.57,1.46,1.39
GUGUGG,0.869,0.812,0.921
GCUGAC,1.07,1.02,1.07
GAUUCC,1.51,1.47,1.38
GAUUGU,1.04,1.04,0.998
CCUUGA,1.46,1.37,1.32
CGAUGA,1.66,1.7,1.44
UCUAGU,0.878,0.906,0.899
AGUGAA,0.981,1.04,1.05
AGCGUA,0.911,0.94,0.898
GUAACA,0.845,0.924,0.87
CUUUAU,0.759,0.733,0.732
CAUCUC,0.925,0.891,0.96
UACAAA,0.828,0.904,0.843
GCCUGA,1.45,1.4,1.32
UGAGAA,1.33,1.39,1.34
AUUUGA,1.45,1.59,1.34

Sequence,RBNS R-value (protein concentration: 250 nM),RBNS R-value (protein concentration: 500 nM),RBNS R-value (protein concentration: 1000 nM)
CUGAAU,1.01,1.05,1.01
UAUUAC,0.773,0.754,0.724
AGAUGU,1.06,1.13,1.05
CCUGCG,1.1,1.05,1.1
UCCACU,0.991,0.933,0.95
CCCGGC,1.27,1.14,1.24
AAUUCA,0.972,1.06,0.981
GUUGAU,1.71,1.81,1.51
GAUGCU,1.34,1.37,1.24
CAGAUA,0.988,1.03,0.99
UCAUAC,0.811,0.758,0.768
AAUGAC,1.08,1.1,1.09
ACCCGG,1.44,1.25,1.32
ACCCCG,1.29,1.16,1.25
AUUCGU,0.903,0.913,0.916
GCAUGA,1.41,1.43,1.27
GAUAGA,1.21,1.3,1.18
ACUGAG,1.08,1.13,1.11
